# Rows were chosen to be rich in hits. Some 3.9% of all compounds tested hit in one or more screens of this group.
# 3CLpro inhibitor = SARS-CoV 3CLpro protease inhibition; recombinant SARS-CoV 3CLpro, quenched FRET peptide cleavage; inhibition, % at 6 µM; actives 0.14% (n = 290,000); AID 1706; in the data active = inhibition above about 12%
# CCHFV vOTU inh = blocks the CCHF virus ovarian tumor domain protease; CCHFV vOTU protease, Pep-AMC fluorescence; inhibition, % at 11.5 µM; actives 0.55% (n = 370,000); in the data active = inhibition above about 30%; note: 0% = vehicle wells with enzyme and 100% = no enzyme wells
# Bead autofluor = compound fluorescence in toxin protease inhibitor counterscreen | fluorescence intensity (test concentration not listed) | actives 3.1% (n = 360,000) | compound autofluorescence counterscreen, microsphere flow cytometry; active compounds read high; in the data active = fluorescence intensity above about 16000; inconclusive = no clear call, values can overlap the other calls
# BoNT-F LC inh = BoNT F light chain protease inhibition | actives 0.22% (n = 360,000) | Multiplex microsphere protease cleavage assay, flow cytometry | inhibition, % at 10 µM; in the data active = inhibition above about 35%, passing the limit was not always enough; inconclusive = no clear call, values can overlap the other calls; note: plate controls were buffer without enzyme for full effect and enzyme alone for no effect
# BoNT A protease = inhibitors of Botulinum neurotoxin A light chain protease; multiplex microsphere protease substrate cleavage, flow cytometry; inhibition, % at 10 µM; actives 0.17% (n = 360,000); AID 588499; note: plate controls were buffer without enzyme for full effect and enzyme alone for no effect
# Anthrax LF prot = inhibitors of Bacillus anthracis lethal factor protease; P15917; multiplex microsphere protease cleavage assay, LF; inhibition, % at 10 µM; actives 0.12% (n = 360,000); note: plate controls were buffer without enzyme for full effect and enzyme alone for no effect
# * marks the source's active call; other numbers are inactive results; ? = inconclusive; nt = not tested or not shown. Cut-off read from the data, not from the text of the source, unless noted: active = inhibition above about 30%; inconclusive = no clear call, values can overlap the other calls; inactive = below that.
SMILES,3CLpro inhibitor,CCHFV vOTU inh,Bead autofluor,BoNT-F LC inh,BoNT A protease,Anthrax LF prot
CCOC(=O)Cc1csc(NC(=O)NC2(C(F)(F)F)Oc3ccc(Cl)cc3O2)n1 (stereo unspecified),-1.5,7.7,2650,-13.5,-0.5,-0.8
COc1cc2cc(C(c3nnnn3C3CCCC3)N3CCc4ccccc43)c(=O)[nH]c2cc1OC (stereo unspecified),-1.6,nt,19430*,5.1,5.8,0.0
COC(=O)C1CN(Cc2ccccc2)CCS(=O)(=O)N1Cc1cn(Cc2ccc(C)cc2)nn1 (stereo unspecified),nt,-1.3,nt,nt,nt,nt
Cc1ccc(C(=O)NN2CCOCC2)cc1,1.6,-1.0,19445*,0.1,?,0.6
COCc1nc2ccccc2n1Cc1cccc(C)c1,5.5,-4.9,16897*,-5.0,-2.2,-0.7
CC(=O)Oc1ccc(OC(C)=O)c(SCCCCCN2CCOCC2)c1,4.3,3.3,23369*,1.1,-0.6,-1.1
O=C1c2ccccc2S(=O)(=O)N1CCOc1ccc(F)cc1,-2.2,16.1,24481*,-4.9,-1.1,-1.5
CSCCC(NC(=O)c1ccccc1)C(=O)NC1CC1 (stereo unspecified),1.2,-4.4,23748*,-5.7,?,-2.1
CN(C(=O)[C@@H](Cc1ccccc1)NC(=O)[C@H]1O[C@@H](n2cnc3c(=O)[nH]c(N)nc32)[C@H](O)[C@@H]1O)C1CCCCC1,nt,4.7,nt,nt,nt,nt
Cc1sc(NC(=S)NC(=O)c2ccc(C(C)(C)C)cc2)c(C#N)c1C,5.3,-10.7,21363*,-2.8,-2.1,-1.3
COC(=O)C1CN(Cc2cn(CCOC(C)=O)nn2)CCS(=O)(=O)N1Cc1ccc(OC)cc1 (stereo unspecified),nt,13.2,nt,nt,nt,nt
COc1ccc(OC)c(-n2c(-c3ccccc3)n[nH]c2=S)c1,-0.8,1.9,22480*,0.4,?,-4.3
C=CCn1c(=O)[nH]c2cc(C(=O)N3CCN(c4cc(C)ccc4C)CC3)ccc2c1=O,2.1,7.2,16226*,1.6,0.0,-1.6
CSc1nnc2c(n1)C[C@H](c1ccccc1)[C@@H](C)[C@@H](C(=O)N1CCCC1)C2,nt,4.3,nt,nt,nt,nt
Cc1cccc(NC(=O)CN2CCC(C(=O)c3ccc4c(c3)OCCO4)CC2)c1,-5.7,3.0,3710,-8.4,0.2,7.2
CCOC(=O)C1CCCCN1Cc1ccccc1C(F)(F)F (stereo unspecified),-3.1,-11.3,17635*,4.2,5.1,-3.6
Cc1ccc(CNC(=O)C2CCCN2C(=O)Nc2ccc(C)cc2)cc1 (stereo unspecified),3.0,9.1,3392,7.9,-2.2,2.0
CCOC(=O)C1=C(C)NC(C)=C(C(=O)OCC)C1C(=O)O,-7.5,17.0,20924*,-3.5,?,0.7
CCOC(=O)c1cccc(NC(=O)CN(C)S(=O)(=O)c2ccc(Cl)s2)c1,nt,-6.3,nt,nt,nt,nt
COC(=O)[C@]12C[C@H](CC(=O)NCc3cccs3)C(=O)N(Cc3ccccc3)C1=C[C@H](C(C)(C)C)O[C@@H]2C,nt,19.9,nt,nt,nt,nt
COc1ccc(C(=O)NCC23C=CC(O2)C2C(=O)N(Cc4ccccc4)C(=O)C23)cc1 (stereo unspecified),3.2,1.7,19591*,0.4,?,1.9
COC(=O)c1ccc(N2CCC(C)CC2)c(N)c1,-4.0,4.7,22414*,-2.5,1.7,-5.7
O=C(c1ccc(Cl)cc1)c1oc2ccccc2c1CS(=O)(=O)c1ccccc1,-1.6,2.1,22160*,0.6,0.2,-3.9
CS(=O)(=O)N(Cc1ccccc1)c1ccccc1C(=O)Nc1ccccc1C(=O)NCc1ccco1,1.9,2.6,23578*,-2.5,-1.5,-5.2
COC(=O)c1ccccc1S(=O)(=O)NC(=O)[C@H]1O[C@@H](n2ccc(=O)[nH]c2=O)[C@H](O)[C@@H]1O,nt,-2.8,nt,nt,nt,nt
SMILES,3CLpro inhibitor,CCHFV vOTU inh,Bead autofluor,BoNT-F LC inh,BoNT A protease,Anthrax LF prot
COc1ccc(Cl)cc1NC(=O)C1CCCN(c2cc(C)nc3ncnn23)C1 (stereo unspecified),-3.4,1.5,9706,-3.2,0.4,-1.8
Cc1ccccc1CS(=O)(=O)Cc1ccc(C(=O)Nc2ccc(F)cc2F)o1,nt,11.2,nt,nt,nt,nt
CC(=O)Nc1ccc(S(=O)(=O)NCc2ccc(C)cc2)cc1,-0.1,-7.1,4322,3.4,0.0,-0.4
CCOC(=O)/C(=C/C1=CC(=C/N(C)C)/C(=O)O1)C(C)=O,5.9,0.6,2895,36.3*,-0.2,-8.0
Cc1ccc(NC(C#N)c2ccccc2OCc2ccccc2)cc1 (stereo unspecified),1.4,-1.0,23322*,-6.9,?,-1.9
Cc1ccc(OCC(=O)N2CCN(c3nnc(-c4ccccc4)c4ccccc34)CC2)cc1,1.6,9.6,9134,8.7,0.0,-6.4
Cc1cc(C)nc(Sc2ncnc3c2oc2ccccc23)n1,-2.6,0.9,21474*,2.8,2.4,0.2
CC(C)C[C@@H](CN1CCC[C@@H]1CN1C(=S)NC[C@@H]1Cc1ccccc1)N1C[C@H](Cc2ccc(O)cc2)N(CC2CCCCCC2)C1=S,nt,12.5,5536,-9.7,-0.8,-5.8
COc1ccc(OC)c(NC(=O)c2sc3nc(Cc4ccccc4)cc(C(F)(F)F)c3c2N)c1,1.1,-5.5,20176*,-0.2,0.9,1.2
CCC(C)Nc1c2c(nc3c(-c4ccccc4)c(C)nn13)CCC2 (stereo unspecified),-1.4,1.1,22116*,-7.9,-6.4,-3.4
CCCCOC(=O)c1ccc(NS(=O)(=O)c2cc(-c3nnnn3CC)ccc2OC)cc1,2.3,5.3,3245,3.8,0.7,-2.1
Cc1ccc(Cn2cc(CN(C3CC3)S(=O)(=O)c3ccccc3Br)nn2)cc1,nt,-6.8,nt,nt,nt,nt
CSc1nnc(SCC(=O)NC(=O)c2ccccc2)s1,nt,0.8,6714,-14.8,-2.8,-1.8
COC(=O)[C@H](Cc1ccccc1)N(Cc1cn(Cc2ccccc2)nn1)S(=O)(=O)c1ccccc1Br,nt,0.4,nt,nt,nt,nt
COc1ccccc1N1CCN(C(=O)Nc2cccc(Cl)c2)CC1,-2.3,-5.5,17904*,-12.9,?,-3.9
O=C(COC(=O)Cc1ccccc1)Nc1ncc(Cl)cc1Cl,1.2,7.8,3757,-7.2,0.4,-0.3
Cc1ccccc1-n1nc2c(c1NC(=O)c1ccco1)CS(=O)(=O)C2,-9.6,-1.7,4163,-0.5,0.5,-2.8
O=C(O)CCC(=O)Nc1ccc(Oc2ncnc3cc(Cl)ccc23)nc1,3.0,-2.5,3429,40.2*,8.9,?
O=C1CC(c2ccccc2)CC(O)=C1C=NC1CCCCCC1 (stereo unspecified),0.2,-11.9,10019,2.6,0.6,-2.2
O=C(Cn1nnc(-c2ccc(CN3CCOCC3)cc2)n1)Nc1nc(-c2ccccc2)cs1,0.3,4.3,21308*,-0.8,0.3,-10.0
CC(C)(C)N1Cc2nnn(Cc3ccccc3)c2-c2cc(N3CCCC3)ccc2S1(=O)=O,nt,-3.4,nt,nt,nt,nt
O=C1COc2ccc(C(=O)CSc3nnc(Cc4cccs4)n3-c3ccc(Cl)cc3)cc2N1,4.6,2.3,17966*,10.6,7.2,1.5
CC1=C(C(=O)c2ccccc2)C(c2cn(-c3ccccc3)nc2-c2ccc(Cl)cc2)NC(=S)N1 (stereo unspecified),0.8,-1.9,19559*,-2.5,2.0,-4.6
COc1ccc(C2CC(=O)C(c3ccc(Cl)cc3)=CN2Cc2ccccc2)cc1 (stereo unspecified),nt,6.7,nt,nt,nt,nt
